Screening results deposited in PubChem by National Center for Advancing Translational Sciences (NCATS).
In the library only some 21% were active in any assay of this set; here they are far more common.
DRD3 antagonist = D3 dopamine receptor (human) antagonism. max response, negative = inhibition, %. D3R cells, DiscoveRx beta-arrestin luminescence, antagonist mode; hits give low values. P35462. hit rate 2.5% among 360,000; in the data active = max response below about -50%; inconclusive = no clear call, values can overlap the other calls; also: % is scaled to controls: 0 for no effect and ±100 for the full control effect
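Cells expressing the human receptor were seeded at 1500 cells/well, incubated overnight at 37 degrees C in 5% CO2, then exposed to library compounds with dopamine controls for 90 minutes at 37 degrees C before luminescent detection.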
ClpP mod = qHTS Assay for Activators of ClpP. hit rate 1.9% among 340,000. AID 651965, 2013. Potency, µM (doses to about 57.5 µM), for the others: at the top dose activity change, negative = active. purified B. subtilis ClpP, FRET peptide cleavage, 20 min. ATP-dependent Clp protease proteolytic subunit (Bacillus subtilis (strain 168)), P80244; active = well fitted falling curve with a large enough effect; inconclusive = small, poorly fitted or top-dose-only effect; inactive = no such curve, though single readings can be large or run the other way; also: potency is read from the fitted curve at half-maximal effect; the source files actives as falling curves though it sought activators and does not explain the sign; nearly all actives have a fitted effect of over 65% in size
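Buffer: 100 mM Tris/HCl pH8, 100 mM KCl, 0.05% low protease BSA, 2.5% glycerol, 0.01% Tween-20. ClpP 10 microg/mL final; 20 min RT; delta FRET normalized to ADEP and DMSO controls.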
IL1B secr inh = inflammasome signaling inhibition, IL-1 beta readout; THP-1 LPS/ATP IL-1B secretion, AlphaLISA, 16 h; hits give low values; activity change, % at 57.5 µM; hit rate 4.7% among 360,000; in the data active = activity change below about -50%; inconclusive = mostly about -30% to -49%; also: % is scaled to controls: 0 for no effect and ±100 for the full control effect
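THP-1 cells pretreated 1 hr with compounds (up to 57.5 uM final), then stimulated with LPS (250 ng/mL final) plus ATP (1.25 mM final); secreted IL-1B measured by AlphaLISA after 16 hr, decreased signal indicating inhibition.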
TDP1 cell CPT = DT40-hTDP1 cell growth loss with CPT. chicken DT40 Tdp1-/-;hTDP1 cells + 20 nM CPT, ATP luminescence, 48 h. Potency, µM (top dose mostly 46.2 µM), for the others: at the top dose activity change, negative = growth inhibition, actives largely listed as inhibitors. hit rate 12% among 420,000; also: potency is read from the fitted curve at half-maximal effect; % is scaled to controls: 0 for no effect and ±100 for the full control effect; nearly all actives have a fitted effect of over 55% in size
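Chicken DT40 Tdp1-/- cells complemented with human TDP1, 400 cells/well, exposed to compounds plus 20 nM camptothecin for at least 48 h at 37 C; viability read as ATP content by CellTiter-Glo luminescence.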
DRD3 agonist = D3 dopamine receptor (human) agonism; D3R DiscoveRx beta-arrestin cells, luminescence, 90 min; max activation, %; AID 652048; P35462; hit rate 0.58% among 410,000; in the data active = max activation above about 30%; also: 0% is about no effect
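Agonist-mode cell screen: cells plated at 1500/well and incubated overnight at 37 °C, then exposed to library compounds for 90 min at 37 °C. Detection reagent was added for 30–60 min at room temperature, and luminescence was read.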
DT40 TDP1 no CPT = qHTS for Inhibitors of human tyrosyl-DNA phosphodiesterase 1 (TDP1): qHTS in cells in absence of CPT; DT40 Tdp1-/- hTDP1 cells, no CPT, ATP luminescence, 48 h; Potency, µM (titrated, usually from 46.2 µM), inactives show at the top dose activity change, negative = growth inhibition, actives largely listed as inhibitors; hit rate 15% among 420,000; AID 686978, 2013; also: potency is read from the fitted curve at half-maximal effect; % is scaled to controls: 0 for no effect and ±100 for the full control effect; nearly all actives have a fitted effect of over 55% in size
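Luminescent ATP content (CellTiter-Glo) served as the growth readout. Knockout chicken DT40 cells expressing human TDP1 were exposed to compounds without camptothecin for a minimum 48 hr at 37 °C.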
An asterisk follows results filed as active; ! = repeats disagree. Unless noted, calls follow the shape of the dose curve; as a rule, active = well fitted inhibition curve with a large enough effect; inconclusive = small, poorly fitted or top-dose-only effect; inactive = flat fitted curve, though single readings scatter.

COc1cccc(C(NC(C)=O)c2nc(-c3cccc(C(C)C)c3)cs2)c1 (configuration not stated) was read as DRD3 antagonist 26, ClpP mod -1%, IL1B secr inh -8, TDP1 cell CPT inconclusive, DRD3 agonist 8 and DT40 TDP1 no CPT inconclusive.
Screening COc1ccc(CC(=O)N[C@@H](C)C(=O)N2CCC3(CC2)NCCc2[nH]cnc23)cc1 returned DRD3 antagonist 4, IL1B secr inh 24, TDP1 cell CPT 21%, DRD3 agonist 10 and DT40 TDP1 no CPT -3%.
`COc1ccccc1NC(=O)NCCCN1CCN(c2cccc(Cl)c2)CC1` gave DRD3 antagonist -108*, ClpP mod 0%, IL1B secr inh inconclusive, TDP1 cell CPT inconclusive, DRD3 agonist 1 and DT40 TDP1 no CPT inconclusive.
Screening COc1ccc2[nH]cc(CCNc3cc(-c4cccnc4)ncn3)c2c1 returned TDP1 cell CPT inconclusive and DT40 TDP1 no CPT -25%.
For C/C(Cn1nnc([N+](=O)[O-])n1)=N\NC(=O)c1ccccc1Cl the results were DRD3 antagonist -11, ClpP mod 1%, IL1B secr inh 63, TDP1 cell CPT 23µM*, DRD3 agonist 7 and DT40 TDP1 no CPT inconclusive.
O=C(NC1CCc2ccccc21)c1cc(COc2ccc(F)cc2Cl)on1 (configuration not stated) was read as DRD3 antagonist 0, ClpP mod 0%, IL1B secr inh 7, TDP1 cell CPT -17%, DRD3 agonist 2 and DT40 TDP1 no CPT -22%.
For O=C(COc1ccccc1-c1ccccc1)N/N=C/c1cccnc1 the results were DRD3 antagonist 23, ClpP mod 3%, IL1B secr inh 75, TDP1 cell CPT 15µM*, DRD3 agonist 2 and DT40 TDP1 no CPT 13µM*.
Screening Cc1cc(Cl)ccc1OCC(=O)N(Cc1ccc(N(C)C)cc1)CC1CCCO1 (configuration not stated) returned ClpP mod -2%, TDP1 cell CPT inconclusive, DRD3 agonist -13 and DT40 TDP1 no CPT 26µM*.
Screening Cc1nc(NC(=O)c2cc3c(C)nn(-c4ccccc4)c3s2)sc1C(=O)Nc1ccccc1 returned DRD3 antagonist 32, ClpP mod -11%, IL1B secr inh 21, TDP1 cell CPT inconclusive, DRD3 agonist 7 and DT40 TDP1 no CPT 21µM*.
`Cc1ccc(C)c(NC(=O)CN2C(=O)CCc3cc(S(=O)(=O)N4CCCCC4)ccc32)c1` gave ClpP mod 0%, TDP1 cell CPT inconclusive, DRD3 agonist -4 and DT40 TDP1 no CPT inconclusive.
Screening CCOc1ccc(N=Nc2c(=O)[nH]n3c(=O)c4c([nH]c23)CCCC4)cc1 returned DRD3 antagonist inconclusive, ClpP mod -1%, IL1B secr inh 5, TDP1 cell CPT -15%, DRD3 agonist -20 and DT40 TDP1 no CPT -13%.
CC(CCc1ccccc1)NC(=O)c1ccc(F)cc1 (configuration not stated) was read as DRD3 antagonist -17, ClpP mod -3%, IL1B secr inh -10, TDP1 cell CPT 4%, DRD3 agonist -6 and DT40 TDP1 no CPT -23%.
`CC(=O)NN1C(=O)c2ccc3c4c(ccc(c24)C1=O)C(=O)N(NC(C)=O)C3=O` gave DRD3 antagonist 73, ClpP mod -3%, IL1B secr inh 82, TDP1 cell CPT inconclusive, DRD3 agonist 1 and DT40 TDP1 no CPT inconclusive.
For O=C(CC1N=C2c3ccccc3N=C(SCc3cccc(Cl)c3)N2C1=O)NCCc1ccccc1 (configuration not stated) the results were ClpP mod 4%, TDP1 cell CPT inconclusive, DRD3 agonist -6 and DT40 TDP1 no CPT inconclusive.
CCOC(=O)c1sc(NC(=O)CSc2nc3cccnc3n2C)nc1C was read as DRD3 antagonist 16, IL1B secr inh 36, TDP1 cell CPT 5%, DRD3 agonist 20 and DT40 TDP1 no CPT -14%.
O=C(Nn1c(-c2ccc(Br)cc2)nc2ccccc2c1=O)c1cccnc1 was read as DRD3 antagonist -20, IL1B secr inh 23, TDP1 cell CPT inconclusive, DRD3 agonist -9 and DT40 TDP1 no CPT 23µM*.
CCOc1ccc(C=NNC(=O)c2ccc(-n3cnnn3)cc2)cc1 was read as DRD3 antagonist 5, ClpP mod -27%, IL1B secr inh inconclusive, TDP1 cell CPT -1%, DRD3 agonist 3 and DT40 TDP1 no CPT 13%.
`COc1ccc(C(CNC(=O)c2cc(C)oc2C)N2CCOCC2)cc1` (configuration not stated) gave DRD3 antagonist -11, ClpP mod -4%, IL1B secr inh -4, TDP1 cell CPT inconclusive, DRD3 agonist -9 and DT40 TDP1 no CPT inconclusive.
COc1ccc(C2/C=C\CN(C(=O)Nc3ccccc3-c3ccccc3)CC(=O)N2Cc2ccc(F)cc2)cc1 (configuration not stated) was read as DRD3 antagonist -15, ClpP mod 2%, IL1B secr inh -22, TDP1 cell CPT 23µM*, DRD3 agonist -5 and DT40 TDP1 no CPT inconclusive.
`CCCCNC(=O)CSc1nc(COc2ccccc2)nc2ccccc12` gave DRD3 antagonist -4, IL1B secr inh -99*, TDP1 cell CPT -12%, DRD3 agonist 6 and DT40 TDP1 no CPT inconclusive.
`CCCCCCCCC[n+]1cccc2c3ccccc3ccc21` gave DRD3 antagonist -27, ClpP mod inconclusive, IL1B secr inh -7, TDP1 cell CPT 0.58µM*, DRD3 agonist -9 and DT40 TDP1 no CPT 0.46µM*.
Screening Cn1c(N2CCN(C(c3ccccc3)c3ccccc3)CC2)nc2ccccc21 returned DRD3 antagonist 16, ClpP mod -3%, IL1B secr inh -84*, TDP1 cell CPT inconclusive, DRD3 agonist -5 and DT40 TDP1 no CPT 18µM*.
`CCOC(=O)c1cc2c(C(F)(F)F)cc(-c3ccccc3)nc2o1` gave DRD3 antagonist 27, ClpP mod inconclusive, IL1B secr inh 9, TDP1 cell CPT -8%, DRD3 agonist 1 and DT40 TDP1 no CPT 2%.
For COCCNC(=O)/C(C#N)=C/c1cc(C)n(C2CCCCC2)c1C the results were DRD3 antagonist -2, IL1B secr inh -15, TDP1 cell CPT inconclusive, DRD3 agonist 2 and DT40 TDP1 no CPT 16µM*.
